Experimental data reported in the supplement of paper PMC8877412.
Where a name gives a salt, the structure may show the parent alone. ± gives the uncertainty stated by the source.

Tested on: NCC-PMP1-C1
Assay: cell viability relative to DMSO control; higher = less growth inhibition
Settings: 10 µM; 72 h
Experimental: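 NCC-PMP1-C1 pseudomyxoma peritonei cells were seeded in 384-well plates coated with Matrigel and MEF (1e4 cells). Viability was read after 72 h by CCK-8 and expressed as % of the DMSO control, mean ± SD of duplicates.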

| SMILES | cell viability [%] |
| --- | --- |
| C=CCN1CC[C@]23c4c5ccc(O)c4O[C@H]2C(=O)CC[C@@]3(O)[C@H]1C5 [Naloxone HCl] | 1.93 ± 1.3 |
| Cc1c(N)nc(C(CC(N)=O)NCC(N)C(N)=O)nc1C(=O)NC(C(=O)NC(C)C(O)C(C)C(=O)NC(C(=O)NCCc1nc(-c2nc(C(=O)NCCC[S+](C)C)cs2)cs1)C(C)O)C(O[C@@H]1O[C@@H](CO)[C@@H](O)[C@H](O)[C@@H]1O[C@H]1O[C@H](CO)[C@@H](O)[C@H](OC(N)=O)[C@@H]1O)c1cnc[nH]1 (some centres undefined) [Bleomycin Sulfate] | 80.5 ± 1.4 |
| O=P1(N(CCCl)CCCl)NCCCO1 (centres undefined) [Cyclophosphamide Monohydrate] | 107 ± 9.1 |
| O=C(O)CCCc1ccc(N(CCCl)CCCl)cc1 [Chloroambucil] | 87 ± 20 |
| CC(=O)OC12COC1CC(O)C1(C)C(=O)C(O)C3=C(C)C(O)CC(O)(C(OC(=O)c4ccccc4)C21)C3(C)C (centres undefined) [10-Deacetylbaccatin-III] | 94.7 ± 12 |
| C=C1C[C@@H]2[C@H](CC[C@]3(C)C(=O)CC[C@@H]23)[C@@]2(C)C=CC(=O)C=C12 [Exemestane] | 138 ± 5.7 |
| COCC1(CO)C(=O)C2CCN1CC2 (centres undefined) | 115 ± 8.3 |
| O=C1C2CCN(CC2)C1(CO)CO | 78.8 ± 3.1 |
| O=P1(NCCCl)OCCCN1CCCl (centres undefined) [Ifosfamide] | 106.5 ± 0.13 |
| Cn1c(CCCC(=O)O)nc2cc(N(CCCl)CCCl)ccc21 [Bendamustine HCl] | 127 ± 6 |
| C/C=C(\C)C(=O)N[C@@H](c1ccccc1)[C@@H](O)C(=O)O[C@H]1C[C@@]2(O)[C@@H](OC(=O)c3ccccc3)[C@@H]3[C@]4(OC(C)=O)CO[C@@H]4C[C@H](O)[C@@]3(C)C(=O)[C@H](OC(C)=O)C(=C1C)C2(C)C [Cephalomannine] | 74.9 ± 6.8 |
| NCCCNCCSP(=O)(O)O [Amifostine] | 95.3 ± 16 |
| CC[C@@]1(O)C(=O)OCc2c1cc1n(c2=O)Cc2cc3ccccc3nc2-1 [Camptothecin] | 82.2 ± 14 |
| N.N.[Cl][Pt][Cl] [Cisplatin] | 102 ± 3.3 |
